{"source": "PubChem BioAssay AID489012", "about": "(National Center for Advancing Translational Sciences (NCATS), 2010)", "note": "Results filed as inconclusive are left out. Unmarked numbers belong to inactive results. Active and inactive are the calls of the source. Calls follow the shape of the dose curve; as a rule, active = well fitted activation curve with a large enough effect; inconclusive = small, poorly fitted or top-dose-only effect; inactive = no such curve, though single readings can be large or run the other way. Potency is read from the fitted curve at half-maximal effect."}
{"target": "Relaxin receptor 1 (Homo sapiens) (UniProt Q9HBX9)", "sequence (Q9HBX9 whole entry, looked up)": "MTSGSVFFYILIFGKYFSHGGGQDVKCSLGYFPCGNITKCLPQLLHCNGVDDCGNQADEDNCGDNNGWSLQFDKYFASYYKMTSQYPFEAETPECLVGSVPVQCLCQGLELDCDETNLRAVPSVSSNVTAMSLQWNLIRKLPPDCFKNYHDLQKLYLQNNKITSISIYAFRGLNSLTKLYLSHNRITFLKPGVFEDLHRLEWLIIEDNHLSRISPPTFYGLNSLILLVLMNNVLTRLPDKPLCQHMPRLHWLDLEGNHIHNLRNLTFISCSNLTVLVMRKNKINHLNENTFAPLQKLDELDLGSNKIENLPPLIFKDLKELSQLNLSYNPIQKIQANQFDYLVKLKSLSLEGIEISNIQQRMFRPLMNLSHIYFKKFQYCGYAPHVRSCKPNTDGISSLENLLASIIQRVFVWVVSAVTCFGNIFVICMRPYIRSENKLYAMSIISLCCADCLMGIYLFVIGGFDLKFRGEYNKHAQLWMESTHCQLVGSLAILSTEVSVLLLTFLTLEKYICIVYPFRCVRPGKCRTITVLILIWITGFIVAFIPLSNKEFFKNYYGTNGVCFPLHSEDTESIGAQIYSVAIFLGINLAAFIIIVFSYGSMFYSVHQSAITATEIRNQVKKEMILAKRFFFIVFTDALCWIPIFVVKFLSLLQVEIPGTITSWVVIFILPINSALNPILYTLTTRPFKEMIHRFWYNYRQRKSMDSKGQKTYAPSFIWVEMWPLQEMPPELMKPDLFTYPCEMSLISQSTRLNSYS", "assay": "qHTS Assay for Agonists of the Relaxin Receptor RXFP1: RXFP1 Hit Validation; also: nearly all actives have a fitted effect of over 65% in size;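 as to activation: cAMP rise lowers the TR-FRET signal in lysed cells with PDE4 inhibitor present; 0% = buffer-only basal and 100% = 29 nM porcine relaxin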", "settings": "HEK293T-RXFP1 cAMP TR-FRET, 30 min; series mostly up to 115 µM; activation: at the top concentration"}
{"smiles": "Cc1ccc(Cl)cc1NC(=O)CCCN1C(=O)c2cccnc2C1=O", "activation": "22.7%"}
{"smiles": "Cc1cccn2c(=O)c3cc(C(=O)NC4CCCC4)c(=N)n(CCCN4CCOCC4)c3nc12", "activation": "22.6%"}
{"smiles": "Cc1cc(C)nc(NS(=O)(=O)c2ccc(N3C(=O)c4ccccc4C3=O)cc2)n1", "Potency": "29.8 µM (active)"}
{"smiles": "CCN(CC)C(=O)c1cc(Cl)ccc1NC(=O)c1ccco1", "activation": "-1.6% [at 125 µM]"}
{"smiles": "Cn1c2c(c(=O)n3ncnc13)CCCC2", "activation": "29.5%"}
{"smiles": "Cc1cccc(C(=O)Nc2ccccc2C(=O)NCc2ccco2)c1", "activation": "9.91% [at 125 µM]"}
{"smiles": "Cc1cc(C)nc(NS(=O)(=O)c2ccc(NC(=O)c3nn(-c4ccccc4)ccc3=O)cc2)n1", "Potency": "24.5 µM (active)"}
{"smiles": "Cc1ccc(CN(C)C(=O)c2ccccc2NC(=O)c2ccccc2)o1", "activation": "-3.25% [at 125 µM]"}
{"smiles": "COc1cccc(CNC(=O)c2ccc(CS(=O)Cc3ccc(C)cc3)o2)c1", "note": "(centres undefined)", "activation": "3.96% [at 45 µM]"}
{"smiles": "O=C(O)c1ccc(N=C2NC(=O)C(CO)(CO)S2)cc1", "activation": "4.45% [at 45 µM]"}
{"smiles": "CN(C)c1ccc(C(=S)N2CCN(S(=O)(=O)c3ccccc3)CC2)cc1", "activation": "0.765%"}
{"smiles": "COc1ccc(OC)c(CNC(=O)C2CCN(C(=O)N(C)C)CC2)c1", "activation": "-4.27%"}
{"smiles": "Cc1ccc(C(=O)Nc2ccccc2C(N)=O)o1", "activation": "-4.18% [at 125 µM]"}
{"smiles": "O=C(O)CCNc1ccc(NCCC(=O)O)c2c1C(=O)c1ccccc1C2=O", "activation": "-0.904%"}
{"smiles": "c1ccc(COn2nnc3ccccc32)c(COn2nnc3ccccc32)c1", "activation": "7.76% [at 45 µM]"}
{"smiles": "CCNc1nc(NCC)nc(N(C)/N=C/c2ccco2)n1", "activation": "7.3%"}
{"smiles": "Cc1cccc(-c2nnc(SCC(=O)NC3CC3)n2C)c1", "activation": "-32%"}
{"smiles": "O=C(Nc1ccccc1C(=O)NC1CCCCC1)c1ccco1", "activation": "17.3% [at 125 µM]"}
{"smiles": "N#C/C(=C\\c1c(N2CCC(C(N)=O)CC2)nc2ccccn2c1=O)C(=O)NC1CCCCC1", "activation": "24.3%"}
